TDP1 cell noCPT: qHTS for Inhibitors of human tyrosyl-DNA phosphodiesterase 1 (TDP1): qHTS in cells in absence of CPT. Potency, µM (titrated, usually from 46.2 µM), usual class: inhibitors. DT40 Tdp1-/- hTDP1 cells, no CPT, ATP luminescence, 48 h. AID 686978, 2013. 420,000 tested, 15% active; further: nearly all actives have a fitted effect of over 55% in size
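Readout: luminescence from CellTiter-Glo after 30 min in the dark at RT. Cells: DT40 Tdp1-/- with stable hTDP1, 400/well. Exposure: compounds alone, ≥48 hr, 37 °C.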
ELG1 repair inh: blocks ELG1-dependent DNA repair in HEK293T cells | HEK293T ELG1-luciferase reporter, luminescence, 16 h; DNA damage induced by 5-fluorouridine | Potency, µM (doses to about 46.1 µM), actives largely listed as inhibitors | 330,000 tested, 2.3% active | AID 504467; further: nearly all actives have a fitted effect of over 55% in size
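Cells (2,000 per well) received 5-fluorouridine plus test compound or DMSO and were incubated 16 hr at 37 °C, 5% CO2. Luciferase activity was read by luminescence 30 min after ONE-Glo addition; signal suppression marked inhibition of damage-induced ELG1 function.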
RORg inh: ROR gamma (mouse) transcription inhibition; Potency, µM (series often up to 53.6 µM), most hits filed as inhibitors; 310,000 tested, 5.4% active; P51450; Drosophila S2 Gal4-RORgamma UAS-luciferase reporter, 20 h; further: nearly all actives have a fitted effect of over 60% in size
Target sequence (P51450 whole entry, looked up, the tested form may be a part): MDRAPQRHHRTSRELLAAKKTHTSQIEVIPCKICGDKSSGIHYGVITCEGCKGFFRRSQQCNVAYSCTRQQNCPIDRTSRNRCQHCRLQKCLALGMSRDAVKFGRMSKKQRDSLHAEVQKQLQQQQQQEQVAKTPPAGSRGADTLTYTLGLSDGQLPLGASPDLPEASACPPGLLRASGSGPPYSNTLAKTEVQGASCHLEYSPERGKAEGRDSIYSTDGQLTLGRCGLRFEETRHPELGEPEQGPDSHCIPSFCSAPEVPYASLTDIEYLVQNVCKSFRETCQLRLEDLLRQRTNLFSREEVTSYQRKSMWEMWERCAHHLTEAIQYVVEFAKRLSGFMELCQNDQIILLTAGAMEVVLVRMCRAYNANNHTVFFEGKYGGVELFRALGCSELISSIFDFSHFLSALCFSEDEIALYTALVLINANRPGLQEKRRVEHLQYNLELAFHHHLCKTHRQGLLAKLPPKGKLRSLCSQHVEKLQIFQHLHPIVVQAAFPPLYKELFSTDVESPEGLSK
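Drosophila S2 cells stably expressing Gal4-DBD/mouse RORγ fusion under metallothionein promoter plus UAS-luciferase; compound 1 h, then 700 uM CuSO4 induction for 20 h at ambient temperature; inhibition read as reduced luminescence.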
Gal4-VP16 FLuc: Gal4-VP16 reporter inhibition counter-screen. 310,000 tested, 3.5% active. AID 2546. Drosophila S2 Gal4-VP16 UAS-luciferase, luminescence, 20 h. Potency, µM (titrated, usually from 53.6 µM), actives largely listed as inhibitors;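 further: Gal4-VP16 expression switched on by copper sulfate through the metallothionein promoter; nearly all actives have a fitted effect of over 50% in size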
TDP1 cell CPT: DT40-hTDP1 cell growth loss with CPT. chicken DT40 Tdp1-/-;hTDP1 cells + 20 nM CPT, ATP luminescence, 48 h. Potency, µM (highest dose often 46.2 µM), actives largely listed as inhibitors. 420,000 tested, 12% active; further: nearly all actives have a fitted effect of over 55% in size
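Cell growth measured by CellTiter-Glo luminescence after a minimum 48 h, 37 C compound exposure with 20 nM CPT in Tdp1-knockout DT40 cells stably expressing hTDP1, seeded 400/well; qHTS titration format.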
ALOX12 inh: blocks human arachidonate 12S-lipoxygenase; purified 12hLO, xylenol orange hydroperoxide absorbance; P18054; Potency, µM (series often up to 108 µM), hits mostly inhibitors; 580,000 tested, 1.1% active; AID 1671190
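Hydroperoxide product was detected by ferrous iron/xylenol orange as the 573 to 405 nm absorbance ratio. Arachidonic acid at 40 uM (final) was turned over for 30 min at room temperature by 150 nM human 12hLO, pH 7.0 Hepes buffer, after 15 min compound preincubation.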
A number is an active result. Hits are enriched below; roughly 15% of the tested compounds scored in any of these assays. The call rests on the fitted dose curve; in most records, active means well fitted curve in the direction sought with a large enough effect; inconclusive means small, poorly fitted or top-dose-only effect, or another doubt; inactive means no such curve, though single readings can be large; an effect the other way counts as inactive or inconclusive.

Results for CC1CCN(S(=O)(=O)c2ccc3c(c2)oc(=O)n3CC(=O)NCc2ccc(F)cc2)CC1 ?
TDP1 cell noCPT: 8.2µM; TDP1 cell CPT: 12µM; ALOX12 inh: inactive

Results for O=C1C2C3C=CC(C3=C(c3ccccc3)c3ccccc3)C2C(=O)N1CCO (configuration not stated) ?
TDP1 cell noCPT: inconclusive; ELG1 repair inh: inactive; RORg inh: inactive; Gal4-VP16 FLuc: inactive; TDP1 cell CPT: inactive; ALOX12 inh: inactive

How did CC(=O)Nc1ccc(NC(=O)CCn2cnc3c2c(=O)n(C)c(=O)n3C)cc1 do in these assays?
ALOX12 inh: inactive

How did CCOC(=O)c1c(-c2ccc(C)cc2)csc1NC(=O)CCN1CCOCC1 do in these assays?
TDP1 cell noCPT: 23µM; ELG1 repair inh: inactive; RORg inh: inactive; Gal4-VP16 FLuc: inactive; TDP1 cell CPT: inconclusive; ALOX12 inh: inconclusive

How did COc1ccc(N2C(=O)CC(Sc3nc4ccccc4s3)C2=O)cc1OC (configuration not stated) do in these assays?
TDP1 cell noCPT: 2.9µM; ELG1 repair inh: inactive; RORg inh: 6.3µM; Gal4-VP16 FLuc: 5.6µM; TDP1 cell CPT: 4.6µM; ALOX12 inh: inactive

How did O=c1c2nnn(-c3ccccc3)c2ncn1C/C=C/c1ccccc1 do in these assays?
TDP1 cell noCPT: 25.9µM; ELG1 repair inh: inactive; RORg inh: inactive; Gal4-VP16 FLuc: inactive; TDP1 cell CPT: inactive; ALOX12 inh: inactive

Results for O=C1NCC(=O)N2CCN(C(=O)Nc3ccccc3Oc3ccccc3)CC12 (configuration not stated) ?
ALOX12 inh: inactive

What do the screens show for `COc1ccc(NC(=O)COc2cccc3c2CCN(C)C3=O)c(OC)c1`?
TDP1 cell noCPT: inconclusive; ELG1 repair inh: inactive; RORg inh: inactive; Gal4-VP16 FLuc: inactive; TDP1 cell CPT: 13µM; ALOX12 inh: inactive

How did C#CC[N+](C)(C)CCCCCCCCCC do in these assays?
TDP1 cell noCPT: 2.3µM; ELG1 repair inh: inconclusive; RORg inh: inconclusive; Gal4-VP16 FLuc: inactive; TDP1 cell CPT: 2.1µM; ALOX12 inh: inactive

Results for C#CCN(C)Cc1nc(C2(O)CCN(C(=O)c3ccccc3)CC2)cs1 ?
ALOX12 inh: inactive

What do the screens show for `COc1ccc(-c2cc(C(F)(F)F)nc(NCCc3ccccc3)n2)cc1OC`?
TDP1 cell noCPT: inactive; TDP1 cell CPT: inactive; ALOX12 inh: inactive

Results for CC1=C(C(=O)N(C(C)C)C(C)C)CC(CC(=O)NC2CC2)C(=O)N1CCC1=CCCCC1 (configuration not stated) ?
TDP1 cell noCPT: inconclusive; TDP1 cell CPT: 16µM; ALOX12 inh: inactive

What do the screens show for `COc1ccc2[nH]c(C)c(CCNC(=S)Nc3ccc(F)cc3)c2c1`?
TDP1 cell noCPT: 23.1µM; ELG1 repair inh: inconclusive; RORg inh: 3.98µM; Gal4-VP16 FLuc: 3.55µM; TDP1 cell CPT: 16.4µM; ALOX12 inh: inconclusive

How did N/C(=N\OC(=O)c1ccc2ccccc2c1)c1ccncc1 do in these assays?
TDP1 cell noCPT: inactive; ELG1 repair inh: inconclusive; RORg inh: inactive; Gal4-VP16 FLuc: inactive; TDP1 cell CPT: inactive; ALOX12 inh: inactive

How did Cc1ccccc1C(=O)NC1CCCCC1 do in these assays?
ALOX12 inh: inactive

What do the screens show for `COC(=O)c1cc(-c2cnn(C)c2C)nc2ccccc12`?
ALOX12 inh: inactive

How did CC(=O)c1cccc(NC(=O)C2(C)Cc3c(-c4ccccc4)ccnc3O2)c1 (configuration not stated) do in these assays?
TDP1 cell noCPT: 23.1µM; TDP1 cell CPT: 23.1µM; ALOX12 inh: inactive

Results for c1ccc(Cn2nnnc2C(c2ccncc2)N2CCOCC2)cc1 (configuration not stated) ?
TDP1 cell noCPT: inactive; ELG1 repair inh: inactive; RORg inh: inactive; Gal4-VP16 FLuc: inactive; TDP1 cell CPT: inactive; ALOX12 inh: inactive

What do the screens show for `CC(C)c1ccc2oc(=O)cc(CN3CCC(C(N)=O)CC3)c2c1`?
ALOX12 inh: inactive

How did NC1CC1c1ccc2ccccc2c1 (configuration not stated) do in these assays?
ALOX12 inh: inactive

Results for CCCCNC(=O)C[C@@H]1C[C@@]2(C(=O)OCC)CCC=C2N(Cc2ccccc2)C1=O ?
TDP1 cell noCPT: inactive; TDP1 cell CPT: inactive; ALOX12 inh: inactive

Results for Cc1noc(C)c1CSc1nc2ccccc2[nH]1 ?
TDP1 cell noCPT: inactive; ELG1 repair inh: inactive; RORg inh: inactive; Gal4-VP16 FLuc: inactive; TDP1 cell CPT: inactive; ALOX12 inh: inactive

Results for Cc1ccc2[nH]c(=O)c(CN(Cc3cccs3)Cc3nnnn3CC3CCCO3)cc2c1 (configuration not stated) ?
TDP1 cell noCPT: 18µM; ELG1 repair inh: inactive; RORg inh: inactive; Gal4-VP16 FLuc: inactive; TDP1 cell CPT: inconclusive; ALOX12 inh: inactive

Results for COc1ccc(-c2cc(C(F)(F)F)nc(SCc3cccc(C(=O)O)c3)n2)cc1 ?
TDP1 cell noCPT: inactive; ELG1 repair inh: inactive; RORg inh: inactive; Gal4-VP16 FLuc: inactive; TDP1 cell CPT: inactive; ALOX12 inh: inconclusive

Results for CCCCCCN(C(=O)CCl)c1ccccc1 ?
TDP1 cell noCPT: 10µM; ELG1 repair inh: inconclusive; RORg inh: inconclusive; Gal4-VP16 FLuc: inconclusive; TDP1 cell CPT: 16µM; ALOX12 inh: inconclusive

How did CCn1nnc(NC(=O)c2ccc(C(C)(C)C)cc2)n1 do in these assays?
TDP1 cell noCPT: inactive; ELG1 repair inh: inconclusive; RORg inh: 12.6µM; Gal4-VP16 FLuc: 12.6µM; TDP1 cell CPT: inactive; ALOX12 inh: inactive

How did COc1ccc(-c2csc(NC(=O)CSc3ccc(Br)cc3)n2)c(OC)c1 do in these assays?
TDP1 cell noCPT: 16.4µM; ELG1 repair inh: inactive; RORg inh: inactive; Gal4-VP16 FLuc: inactive; TDP1 cell CPT: 18.4µM; ALOX12 inh: inactive

Results for Cc1sc2ccn(C)c(=O)c2c1C(=O)NCc1ccccc1Cl ?
ALOX12 inh: inactive

How did O=C(NCc1ccc(F)cc1F)c1ccc(N2CC3CC(C2)[C@H]2CCCC(=O)N2C3)nc1 (some centres not stated) do in these assays?
ALOX12 inh: inactive

High-throughput results deposited in PubChem BioAssay by National Center for Advancing Translational Sciences (NCATS).
